Measurements as given in PubChem BioAssay (EPA / NIEHS).
Results filed as inconclusive are left out. Activity calls are given as the source filed them. The calls were made as follows: active = hit-call score of the fitted dose curve at least 0.9, where 1 is the maximum; inconclusive = response in the unintended direction; inactive = score below 0.9.

assay: CCTE_Simmons_MITO_viability: CellTiter-Glo Viability Assessment for CCTE's HepG2 Seahorse XF Respirometric Screening Assay [post-hoc], Simmons Lab (AID 2284007);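 as to AC50: cells exposed to chemical for 90 min before the ATP read; actives lower ATP signal relative to DMSO baseline meaning reduced viability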
Protocol: CCTE_Simmons_MITO is cell-based, respirometric assay using HepG2 cells and a Seahorse XF Analyzer to measure oxygen consumption rates over four temporal phases spanning a total of 72 minutes: pre-injection (pre-treatment), basal (following test compound injection), maximal (following FCCP uncoupler injection), and inhibited (following rotenone/antimycin A injection)CCTE_Simmons_MITO_viability is one of 4 assay components measured from the CCTE_Simmons_MITO assay. It is designed to make measurements of ATP content, a form of viability reporter, as detected with bioluminescence signals by Luciferase-coupled ATP quantitation technology. Data from the assay component CCTE_Simmons_MITO_viability was analyzed at the endpoint, CCTE_Simmons_MITO_viability, in the positive analysis fitting direction relative to DMSO as the negative control and baseline of activity. Using a type of viability reporter, measures of ATP content for loss-of-signal activity can be used to understand the viability. To generalize the intended target to other relatable targets, this assay endpoint is annotated to the cell cycle intended target family, where the subfamily is cytotoxicity.
Test chemicals were administered as a titrated series of 7 concentrations from 125 nM up to 100 uM [final] for 90 minutes prior to single endpoint detection. Three biological replicates of technical singles were run for every chemical concentration tested. Dimethylsulfoxide [DMSO] was used as the vehicle control. Dichlone [DCNQ] was used as the positive control and was administered as a titrated series of 8 concentrations from 10 nM up to 100 uM [final].

| Structure (SMILES) | outcome | AC50 |
| --- | --- | --- |
| CC(c1ccc(O)cc1)(c1ccc(O)cc1)c1ccc(O)cc1 | inactive |  |
| O=C(O)C(F)(F)C(F)(F)C(F)(F)C(F)(F)C(F)(F)C(F)(F)C(F)(F)C(F)(F)F | inactive |  |
| CC(C)(O)C(=O)Nc1ccc([N+](=O)[O-])c(C(F)(F)F)c1 | inactive |  |
| N#Cc1ccc(N(CC(N)=O)CC(F)(F)F)cc1C(F)(F)F | inactive |  |
| NS(=O)(=O)C(F)(F)C(F)(F)C(F)(F)C(F)(F)C(F)(F)C(F)(F)C(F)(F)C(F)(F)F | inactive |  |
| CCCCCCCCCC[N+](C)(C)CCCCCCCCCC |  | 28 µM (active) |
| CCC(C)c1cc([N+](=O)[O-])cc([N+](=O)[O-])c1O (centres undefined) |  | 2.91 µM (active) |
| CCSC(=O)N(CC)C1CCCCC1 | inactive |  |
| Oc1c(Cl)c(Cl)c(Cl)c(Cl)c1Cl |  | 6.35 µM (active) |
| O=C(O)C(F)(F)C(F)(F)C(F)(F)C(F)(F)C(F)(F)C(F)(F)C(F)(F)C(F)(F)C(F)(F)F | inactive |  |
| CO/C=C(/C(=O)OC)c1ccccc1COc1cccc(C(F)(F)F)n1 | inactive |  |
| COc1ccc(O)c(C(C)(C)C)c1 | inactive |  |
| CC(C)(c1ccccc1)c1ccc(O)cc1 | inactive |  |
| C[C@]12CCC(=O)C=C1CC[C@@H]1[C@@H]2CC[C@]2(C)C(=O)CC[C@@H]12 | inactive |  |
